Experimental data taken from PubChem BioAssay AID1159580 (chemical genetic matrix, 2015).
About 2,000 (36%) of roughly 5,500 compounds were called active. Not shown: some 18% with an inconclusive outcome. Rule as the data show it: active = normalized growth mostly below about 0.91 (no sharp cut-off); inconclusive = no clear call, values can overlap the other calls; inactive = mostly above about 0.92. The list shows a part of the results.

Test: chemical genetic growth profiling, strain panel (AID 1159580);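 also: tested at 20 µM; growth read once vehicle control cultures reached saturation at 30 °C; 1 = growth at the plate median or of vehicle wells; lower values mean less growth of the strain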
Conditions: growth OD

Measured: normalized growth

CC(=O)N[C@@H](CS)C(=O)O
inactive: S. cerevisiae deletion strains, locus YAL013W, strain DEP1, active compounds read low 1 | S. cerevisiae deletion strains, locus YAL021C, strain ccr4, active compounds read low 1.02 | S. cerevisiae deletion strains, locus YAL026C, strain drs2, active compounds read low 1 | S. cerevisiae deletion strains, locus YAL030W, strain snc1, active compounds read low 0.995 | S. cerevisiae deletion strains, locus YBL061C, strain skt5, active compounds read low 1.01 | S. cerevisiae deletion strains, locus YBR009C, strain hhf1, active compounds read low 1 | S. cerevisiae deletion strains, locus YBR021W, strain FUR4, active compounds read low 0.989 | S. cerevisiae deletion strains, locus YBR023C, strain chs3, active compounds read low 0.994 | S. cerevisiae deletion strains, locus YBR171W, strain sec66, active compounds read low 0.991 | S. cerevisiae deletion strains, locus YBR229C, strain ROT2, active compounds read low 1.01 | S. cerevisiae deletion strains, locus YBR231C, strain swc5, active compounds read low 1.01 | S. cerevisiae deletion strains, locus YBR279W, strain paf1, active compounds read low 1.01 | S. cerevisiae deletion strains, locus YCL011C, strain gbp2, active compounds read low 0.997 | S. cerevisiae deletion strains, locus YCL016C, strain dcc1, active compounds read low 0.998 | S. cerevisiae deletion strains, locus YCL029C, strain bik1, active compounds read low 1.03 | S. cerevisiae deletion strains, locus YCL061C, strain MRC1, active compounds read low 0.995 | S. cerevisiae deletion strains, locus YCL069W, strain vba3, active compounds read low 1.01 | S. cerevisiae deletion strains, locus YCR088W, strain abp1, active compounds read low 1 | S. cerevisiae deletion strains, locus YDL005C, strain med2, active compounds read low 0.992 | S. cerevisiae deletion strains, locus YDL035C, strain GPR1, active compounds read low 1 | S. cerevisiae deletion strains, locus YDL040C, strain nat1, active compounds read low 1.01 | S. cerevisiae deletion strains, locus YDL074C, strain BRE1, active compounds read low 1.01 | S. cerevisiae deletion strains, locus YDL101C, strain DUN1, active compounds read low 1.01 | S. cerevisiae deletion strains, locus YDL134C, strain PPH21, active compounds read low 0.997 | S. cerevisiae deletion strains, locus YDL185W, strain tfp1, active compounds read low 1.02 | S. cerevisiae deletion strains, locus YDL192W, strain arf1, active compounds read low 1.01 | S. cerevisiae deletion strains, locus YDR001C, strain nth1, active compounds read low 0.997 | S. cerevisiae deletion strains, locus YDR069C, strain doa4, active compounds read low 1.01 | S. cerevisiae deletion strains, locus YDR101C, strain arx1, active compounds read low 1.01 | S. cerevisiae deletion strains, locus YDR137W, strain rgp1, active compounds read low 1.02 | S. cerevisiae deletion strains, locus YDR159W, strain sac3, active compounds read low 1.01 | S. cerevisiae deletion strains, locus YDR162C, strain NBP2, active compounds read low 1.02 | S. cerevisiae deletion strains, locus YDR195W, strain ref2 0.985 | S. cerevisiae deletion strains, locus YDR297W, strain sur2, active compounds read low 0.99 | S. cerevisiae deletion strains, locus YDR318W, strain mcm21, active compounds read low 1.02 | S. cerevisiae deletion strains, locus YDR334W, strain swr1, active compounds read low 1 | S. cerevisiae deletion strains, locus YDR335W, strain msn5, active compounds read low 1.01 | S. cerevisiae deletion strains, locus YDR388W, active compounds read low 1.02 | S. cerevisiae deletion strains, locus YDR392W, strain spt3, active compounds read low 1.02 | S. cerevisiae deletion strains, locus YDR502C, strain sam2, active compounds read low 1.01 | S. cerevisiae deletion strains, locus YEL003W, strain gim4, active compounds read low 1.01 | S. cerevisiae deletion strains, locus YEL037C, strain rad23, active compounds read low 1 | S. cerevisiae deletion strains, locus YEL061C, strain CIN8 (second series), active compounds read low 0.988 | S. cerevisiae deletion strains, locus YEL061C, strain CIN8, active compounds read low 1.01 | S. cerevisiae deletion strains, locus YER015W, strain faa2, active compounds read low 1 | S. cerevisiae deletion strains, locus YER016W, strain bim1, active compounds read low 0.995 | S. cerevisiae deletion strains, locus YER110C, active compounds read low 1.03 | S. cerevisiae deletion strains, locus YER111C, strain swi4, active compounds read low 0.989 | S. cerevisiae deletion strains, locus YER155C, strain BEM2 (second series), active compounds read low 1.01 | S. cerevisiae deletion strains, locus YER155C, strain BEM2, active compounds read low 1.01 | S. cerevisiae deletion strains, locus YER167W, strain BCK2, active compounds read low 1.01 | S. cerevisiae deletion strains, locus YFR010W, strain ubp6, active compounds read low 0.983 | S. cerevisiae deletion strains, locus YGL078C, strain dbp3, active compounds read low 1.01 | S. cerevisiae deletion strains, locus YGL086W, strain mad1, active compounds read low 1.01 | S. cerevisiae deletion strains, locus YGL167C, strain pmr1, active compounds read low 0.995 | S. cerevisiae deletion strains, locus YGL173C, strain kem1, active compounds read low 1 | S. cerevisiae deletion strains, locus YGL227W, strain vid30, active compounds read low 1 | S. cerevisiae deletion strains, locus YGL240W, strain doc1, active compounds read low 0.964 | S. cerevisiae deletion strains, locus YGL248W, strain PDE1, active compounds read low 1.02 | S. cerevisiae deletion strains, locus YGL253W, strain hxk2, active compounds read low 1.02 | S. cerevisiae deletion strains, locus YGR135W, strain pre9, active compounds read low 1.02 | S. cerevisiae deletion strains, locus YGR252W, strain gcn5, active compounds read low 0.999 | S. cerevisiae deletion strains, locus YHR013C, strain ard1, active compounds read low 1.02 | S. cerevisiae deletion strains, locus YHR027C, strain rpn1, active compounds read low 1.01 | S. cerevisiae deletion strains, locus YHR030C, strain SLT2, active compounds read low 1.01 | S. cerevisiae deletion strains, locus YHR079C, strain IRE1 (second series), active compounds read low 1.03 | S. cerevisiae deletion strains, locus YHR094C, strain hxt1, active compounds read low 1.01 | S. cerevisiae deletion strains, locus YHR129C, strain ARP1, active compounds read low 1.01 | S. cerevisiae deletion strains, locus YHR142W, strain chs7, active compounds read low 1.02 | S. cerevisiae deletion strains, locus YHR200W, strain rpn10, active compounds read low 1.02 | S. cerevisiae deletion strains, locus YIL066C, strain RNR3, active compounds read low 1.02 | S. cerevisiae deletion strains, locus YIL073C, strain SPO22, active compounds read low 1.07 | S. cerevisiae deletion strains, locus YIL125W, strain kgd1, active compounds read low 1.02 | S. cerevisiae deletion strains, locus YIR030C, strain dcg1, active compounds read low 1.01 | S. cerevisiae deletion strains, locus YJL092W, strain hpr5, active compounds read low 1.02 | S. cerevisiae deletion strains, locus YJL095W, strain BCK1 (second series), active compounds read low 1.01 | S. cerevisiae deletion strains, locus YJL095W, strain BCK1, active compounds read low 1.01 | S. cerevisiae deletion strains, locus YJL115W, strain asf1, active compounds read low 0.991 | S. cerevisiae deletion strains, locus YJL129C, strain trk1, active compounds read low 1 | S. cerevisiae deletion strains, locus YJL134W, strain LCB3, active compounds read low 1.01 | S. cerevisiae deletion strains, locus YJL154C, strain vps35, active compounds read low 1.01 | S. cerevisiae deletion strains, locus YJL164C, strain tpk1, active compounds read low 1 | S. cerevisiae deletion strains, locus YJL166W, strain qcr8, active compounds read low 0.985 | S. cerevisiae deletion strains, locus YJL168C, strain set2, active compounds read low 1.01 | S. cerevisiae deletion strains, locus YJL187C, strain SWE1 (second series), active compounds read low 1.03 | S. cerevisiae deletion strains, locus YJR043C, strain POL32, active compounds read low 1 | S. cerevisiae deletion strains, locus YKL009W, strain mrt4, active compounds read low 1.04 | S. cerevisiae deletion strains, locus YKL068W, active compounds read low 1.01 | S. cerevisiae deletion strains, locus YKL085W, strain MDH1 (second series), active compounds read low 1 | S. cerevisiae deletion strains, locus YKL085W, strain MDH1, active compounds read low 1 | S. cerevisiae deletion strains, locus YKL160W, strain elf1, active compounds read low 0.998 | S. cerevisiae deletion strains, locus YKR001C, strain vps1, active compounds read low 1.01 | S. cerevisiae deletion strains, locus YKR026C, strain gcn3, active compounds read low 0.991 | S. cerevisiae deletion strains, locus YKR091W, strain srl3, active compounds read low 1.01 | S. cerevisiae deletion strains, locus YLL001W, strain dnm1, active compounds read low 0.994 | S. cerevisiae deletion strains, locus YLL026W, active compounds read low 1.01 | S. cerevisiae deletion strains, locus YLL041C, strain sdh2, active compounds read low 1.01 | S. cerevisiae deletion strains, locus YLR027C, strain aat2, active compounds read low 1.01 | S. cerevisiae deletion strains, locus YLR039C, strain RIC1, active compounds read low 1.02 | S. cerevisiae deletion strains, locus YLR058C, strain SHM2, active compounds read low 1.02 | S. cerevisiae deletion strains, locus YLR102C, strain apc9, active compounds read low 1.02 | S. cerevisiae deletion strains, locus YLR221C, strain rsa3, active compounds read low 1 | S. cerevisiae deletion strains, locus YLR258W, strain gsy2, active compounds read low 1.01 | S. cerevisiae deletion strains, locus YLR262C, strain YPT6 (second series), active compounds read low 1 | S. cerevisiae deletion strains, locus YLR262C, strain YPT6, active compounds read low 1.08 | S. cerevisiae deletion strains, locus YLR268W, strain sec22, active compounds read low 1.02 | S. cerevisiae deletion strains, locus YLR320W, strain mms22, active compounds read low 1.01 | S. cerevisiae deletion strains, locus YLR330W, strain CHS5, active compounds read low 1.01 | S. cerevisiae deletion strains, locus YLR342W, strain FKS1 (second series), active compounds read low 0.995 | S. cerevisiae deletion strains, locus YLR342W, strain FKS1, active compounds read low 1.01 | S. cerevisiae deletion strains, locus YLR357W, strain rsc2, active compounds read low 0.989 | S. cerevisiae deletion strains, locus YLR370C, strain arc18, active compounds read low 1.01 | S. cerevisiae deletion strains, locus YLR371W, strain rom2, active compounds read low 1.03 | S. cerevisiae deletion strains, locus YLR384C, strain iki3, active compounds read low 1.01 | S. cerevisiae deletion strains, locus YLR418C, strain cdc73, active compounds read low 1.05 | S. cerevisiae deletion strains, locus YML016C, strain PPZ1, active compounds read low 1.01 | S. cerevisiae deletion strains, locus YML032C, strain rad52, active compounds read low 1.01 | S. cerevisiae deletion strains, locus YML120C, strain ndi1, active compounds read low 0.999 | S. cerevisiae deletion strains, locus YML124C, strain tub3, active compounds read low 1.04 | S. cerevisiae deletion strains, locus YMR058W, strain fet3, active compounds read low 0.998 | S. cerevisiae deletion strains, locus YMR078C, strain ctf18, active compounds read low 1.03 | S. cerevisiae deletion strains, locus YMR125W, strain sto1, active compounds read low 1.01 | S. cerevisiae deletion strains, locus YMR129W, active compounds read low 0.984 | S. cerevisiae deletion strains, locus YMR205C, strain PFK2, active compounds read low 0.995 | S. cerevisiae deletion strains, locus YMR223W, strain ubp8, active compounds read low 1.02 | S. cerevisiae deletion strains, locus YMR231W, strain pep5, active compounds read low 1 | S. cerevisiae deletion strains, locus YMR263W, strain SAP30, active compounds read low 1.01 | S. cerevisiae deletion strains, locus YMR307W, strain GAS1, active compounds read low 1.04 | S. cerevisiae deletion strains, locus YNL067W, strain RPL9B, active compounds read low 1.03 | S. cerevisiae deletion strains, locus YNL071W, strain lat1, active compounds read low 1.02 | S. cerevisiae deletion strains, locus YNL128W, strain TEP1, active compounds read low 1.03 | S. cerevisiae deletion strains, locus YNL153C, strain GIM3, active compounds read low 1.02 | S. cerevisiae deletion strains, locus YNL209W, strain ssb2, active compounds read low 1 | S. cerevisiae deletion strains, locus YNL233W, strain BNI4, active compounds read low 1.01 | S. cerevisiae deletion strains, locus YNL248C, strain rpa49, active compounds read low 1.08 | S. cerevisiae deletion strains, locus YNL250W, strain rad50, active compounds read low 1.01 | S. cerevisiae deletion strains, locus YNL271C, strain bni1, active compounds read low 1.03 | S. cerevisiae deletion strains, locus YNL298W, strain CLA4, active compounds read low 1.02 | S. cerevisiae deletion strains, locus YNL307C, strain MCK1, active compounds read low 1.02 | S. cerevisiae deletion strains, locus YNL322C, strain KRE1 (second series), active compounds read low 0.999 | S. cerevisiae deletion strains, locus YNR049C, strain mso1, active compounds read low 1 | S. cerevisiae deletion strains, locus YNR052C, strain pop2, active compounds read low 1.03 | S. cerevisiae deletion strains, locus YOL006C, strain TOP1, active compounds read low 0.995 | S. cerevisiae deletion strains, locus YOL012C, strain htz1 0.978 | S. cerevisiae deletion strains, locus YOL147C, strain pex11, active compounds read low 1.02 | S. cerevisiae deletion strains, locus YOR001W, strain rrp6, active compounds read low 1.02 | S. cerevisiae deletion strains, locus YOR061W, strain CKA2, active compounds read low 1.02 | S. cerevisiae deletion strains, locus YOR069W, strain VPS5, active compounds read low 1.01 | S. cerevisiae deletion strains, locus YOR070C, strain gyp1, active compounds read low 1 | S. cerevisiae deletion strains, locus YOR080W, strain dia2, active compounds read low 0.984 | S. cerevisiae deletion strains, locus YOR083W, strain WHI5, active compounds read low 1 | S. cerevisiae deletion strains, locus YOR106W, strain vam3, active compounds read low 1.02 | S. cerevisiae deletion strains, locus YOR136W, strain idh2, active compounds read low 1.03 | S. cerevisiae deletion strains, locus YOR144C, strain elg1, active compounds read low 1.03 | S. cerevisiae deletion strains, locus YOR184W, strain ser1, active compounds read low 1.01 | S. cerevisiae deletion strains, locus YOR265W, strain rbl2, active compounds read low 1 | S. cerevisiae deletion strains, locus YOR270C, strain vph1, active compounds read low 1.04 | S. cerevisiae deletion strains, locus YOR290C, strain snf2, active compounds read low 0.994 | S. cerevisiae deletion strains, locus YOR316C, strain cot1, active compounds read low 1.02 | S. cerevisiae deletion strains, locus YPL051W, strain arl3, active compounds read low 1.01 | S. cerevisiae deletion strains, locus YPL078C, strain atp4, active compounds read low 0.992 | S. cerevisiae deletion strains, locus YPL106C, strain sse1, active compounds read low 0.988 | S. cerevisiae deletion strains, locus YPL240C, strain hsp82, active compounds read low 0.999 | S. cerevisiae deletion strains, locus YPR119W, strain clb2, active compounds read low 1.02 | S. cerevisiae deletion strains, locus YPR141C, strain kar3, active compounds read low 1.03 | S. cerevisiae deletion strains, locus YPR163C, strain tif3, active compounds read low 1.03 | S. cerevisiae deletion strains, locus YPR167C, strain met16, active compounds read low 1.06 | S. cerevisiae deletion strains, strain wtn01, active compounds read low 1.01 | S. cerevisiae strains, strain wild type, active compounds read low 1.01
